Some test systems named below: HCT-15 colon; HT29 colon; SNB-75 CNS; U251 CNS; SK-MEL-5 melanoma; UACC-62 melanoma; LOX IMVI melanoma; SK-MEL-28 melanoma; PC-3 prostate; SNB-19 CNS.
What all share (test): NCI-60 one-dose screen, 48 h (100 = growth as untreated, 0 = no growth, -100 = all killed)
Conditions in all cases: 10 µM unless noted

Compounds without any hit were thinned out: in the full panel of roughly 83,000, 20% have a hit.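 Step 1: grow cells in 96-well plates. Step 2: add test compound at a single concentration. Step 3: incubate 48 h. Step 4: record percent growth.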 Unmarked numbers belong to inactive results. Calls of active or inactive are those of the source. The calls were made as follows: active = growth percent below 10; inactive = the rest.

For `COc1cc(/C=C/C(=O)c2cccnc2Nc2ccc(F)cc2)cc(OC)c1OC`, the growth in the assay on HCT-15 colon is 22.2%; with HT29 colon, 12.5%; in the assay on SNB-75 CNS it was 22.4%; in the assay on U251 CNS it was 24.1%; in the assay with SK-MEL-5 melanoma, 53.7%; with UACC-62 melanoma, 49.9%. For the same compound, the growth in the assay with LOX IMVI melanoma was 8.97% (active); with SK-MEL-28 melanoma it was 72.1%.

In the case of `CSc1nc(NCCN2CCOCC2)c(C#N)c(-c2cccc([N+](=O)[O-])c2)n1`, the growth with HCT-15 colon is 97.4%; in the assay on HT29 colon, 106%; in the assay on SNB-75 CNS, 62.8%; in the assay with PC-3 prostate, 97.4%; with SK-MEL-5 melanoma it was 99.3%; with UACC-62 melanoma, 87.4%. For the same compound, the growth is 95.9% in the assay with LOX IMVI melanoma and 103% in the assay with SK-MEL-28 melanoma.

Take `CC(C)c1c(C(=O)c2ccccc2)c(-c2ccccc2)c(-c2ccc(F)cc2)n1CC[C@@H](O)C[C@@H](O)CC(=O)O`: the growth in the assay with HCT-15 colon was 47.5%; in the assay with HT29 colon, 106%; with SNB-19 CNS, 57.4%; with PC-3 prostate, 37%; in the assay with UACC-62 melanoma, 16.6%; with SK-MEL-28 melanoma it was 65.4%.

As to `C=CC(=O)Nc1cccc(-c2nc(SC)nc(NCCN3CCOCC3)c2C#N)c1`, the growth in the assay on HCT-15 colon was 90.1%; in the assay with HT29 colon, 89.4%; with SNB-75 CNS, 44.8%; in the assay on PC-3 prostate it was 92.7%; with SK-MEL-5 melanoma, 94.9%; in the assay on UACC-62 melanoma, 86.7%. The growth is 85.5% in the assay with LOX IMVI melanoma and 114% with SK-MEL-28 melanoma.

`NC(=O)c1cc(Cl)ccc1NC(=O)/C=C/c1ccccc1`: the growth was 27.3% in the assay with HCT-15 colon; 8.83% (active) in the assay with HT29 colon; 0.0967% (active) in the assay on SNB-75 CNS; 29.8% with U251 CNS; 5.23% (active) in the assay on SK-MEL-5 melanoma; 47.7% in the assay with UACC-62 melanoma. The growth in the assay on LOX IMVI melanoma was 53.3%; in the assay with SK-MEL-28 melanoma it was 40.6%.

Take `O=C(Cc1ccc(/C=C/C(=O)c2ncc[nH]2)cc1)Nc1ccc(F)cc1`: the growth in the assay on HCT-15 colon is 5.31% (active); in the assay with HT29 colon, 3.91% (active); in the assay on SNB-75 CNS, 20.4%; in the assay on U251 CNS it was 8.1% (active); in the assay on PC-3 prostate it was 32.9%; in the assay on UACC-62 melanoma, 40.5%. The growth with LOX IMVI melanoma was 2.77% (active); in the assay on SK-MEL-28 melanoma, 87.2%.

Turning to `CC1=C/C(=C(\c2ccc(N(C)C)cc2)c2ccc([N+](C)(C)C)cc2)C=CC1=[N+](C)C`, the growth in the assay on HCT-15 colon was 95.7%; in the assay on HT29 colon, 36.5%; with SNB-75 CNS, 80.5%; with U251 CNS, 25.7%; in the assay on PC-3 prostate, 72.9%; with UACC-62 melanoma, 97.6%. For the same compound, the growth in the assay on LOX IMVI melanoma was 69.1%; in the assay with SK-MEL-28 melanoma, 72.3%.

On to `CCn1c(O)c(/C=N/NC(=O)C(C)c2ccc(CC(C)C)cc2)sc1=S` (configuration not stated), for which the growth was 17.6% with HCT-15 colon; 10.1% with HT29 colon; -2% (active) in the assay with SNB-75 CNS; 15.6% in the assay with U251 CNS; 17% in the assay on SK-MEL-5 melanoma; 46% in the assay with UACC-62 melanoma. The growth in the assay on LOX IMVI melanoma is 27.1%; in the assay on SK-MEL-28 melanoma, 69.6%.

For `CCOC(=O)c1cc(C(=O)c2ccc(O)c(O)c2)n2ccc(-c3ccn4c(C(=O)c5ccc(O)c(O)c5)cc(C(=O)OCC)c4c3)cc12`, the growth in the assay with HCT-15 colon is 88%; with HT29 colon, 96%; in the assay on SNB-75 CNS it was 87.3%; with U251 CNS, 97%; with PC-3 prostate it was 89.1%; in the assay with UACC-62 melanoma, 97.9%. In addition, the growth in the assay with LOX IMVI melanoma is 89%; with SK-MEL-28 melanoma it was 113%.

As for `CC[C@@H]1O[C@H](O[C@@H](c2cnc[nH]2)[C@H](NC(=O)c2nc([C@H](CC(N)=O)NC[C@@H](N)C(N)=O)nc(N)c2C)C(=O)N[C@H](C)[C@H](O)[C@H](C)C(=O)N[C@@H](C(=O)NCCc2nc(-c3nc(C(=O)NCCCCN=C(N)N)cs3)cs2)[C@@H](C)O)[C@H](O[C@@H]2O[C@H](CO)[C@H](O)[C@H](OC(N)=O)[C@@H]2O)[C@H](C)[C@@H]1C`, the growth in the assay with HCT-15 colon is 45.1%; with HT29 colon it was 53.9%; in the assay with SNB-19 CNS, 45.9%; in the assay on U251 CNS, 35.3%; in the assay with PC-3 prostate it was 71.2%; in the assay on UACC-62 melanoma, 37.5%. Besides, the growth with SK-MEL-28 melanoma was 87.6%.

With `CC1=CC(C)(C)Nc2ccc(Cc3ccc4c(c3)C(C)=CC(C)(C)N4)cc21`, the growth with HCT-15 colon is 101%; with HT29 colon, 103%; in the assay with SNB-75 CNS it was 86.3%; in the assay on U251 CNS, 93.5%; in the assay on SK-MEL-5 melanoma, 92.8%; in the assay with UACC-62 melanoma it was 84.1%. Also, the growth was 88.7% in the assay on LOX IMVI melanoma and 104% in the assay on SK-MEL-28 melanoma.

Regarding `COC(=O)c1ccc(Cn2cnc3c(N)ncnc32)cc1`, the growth with HCT-15 colon is 99.8%; in the assay with HT29 colon, 98.6%; in the assay with SNB-75 CNS it was 86.7%; in the assay with U251 CNS it was 111%; with PC-3 prostate it was 111%; in the assay with UACC-62 melanoma it was 102%. For the same compound, the growth in the assay with SK-MEL-28 melanoma is 104%.

As to `C=C1C(=O)O[C@H]2[C@H]1CC/C(COC(=O)NCc1ccc(OC)c(OC)c1)=C\CC[C@@]1(C)O[C@@H]21`, the growth in the assay on HCT-15 colon is 50.7%; with HT29 colon it was 28.8%; with SNB-75 CNS it was 58.7%; in the assay on U251 CNS it was 86.5%; with PC-3 prostate, 78.4%; in the assay on LOX IMVI melanoma it was 69.4%.

Take `Cn1cccc1-c1nc2c3c(ccc2[nH]1)C(=O)c1ccccc1C3=O`: the growth with HCT-15 colon was 82.1%; with HT29 colon, 104%; in the assay with SNB-75 CNS it was 137%; with U251 CNS, 87.5%; in the assay on SK-MEL-5 melanoma it was 90.4%; in the assay with UACC-62 melanoma, 80.5%. In addition, the growth with LOX IMVI melanoma is 88.9%; in the assay with SK-MEL-28 melanoma, 117%.

For `Cc1oc(-c2ccc(Cl)cc2Cl)cc1C(=O)Nc1nccs1`, the growth with HCT-15 colon was 85.6%; with HT29 colon it was 86.6%; in the assay on SNB-75 CNS, 84.4%; in the assay with PC-3 prostate, 96.6%; with SK-MEL-5 melanoma, 97.1%; with UACC-62 melanoma, 91.7%. Further, the figures for the growth with LOX IMVI melanoma and with SK-MEL-28 melanoma were 79.1% and 105%, respectively.

For `Cn1c(NCCc2ccc(O)c(O)c2)nc2c1c(=O)n(Cc1ccc(Cl)c(Cl)c1)c(=O)n2C`, the growth in the assay with HCT-15 colon is 45.7%; with HT29 colon it was 94.4%; with SNB-75 CNS it was 56.1%; with U251 CNS, 77.9%; in the assay on SK-MEL-5 melanoma, 65.4%; in the assay on UACC-62 melanoma it was 73.9%. For the same compound, the values for the growth with LOX IMVI melanoma and in the assay with SK-MEL-28 melanoma were 86.5% and 77.3%, respectively.
